Among the data in PubChem BioAssay (NCATS) are activation and Potency values, retold here.

Assay [1] deals with Cellular tumor antigen p53 (Homo sapiens) (UniProt P04637). Put plainly: Primary qHTS for small molecule compounds that upregulate eGFP-tagged delta133p53alpha (in N-terminal) cells. (AID 2060322). Also: nearly all actives have a fitted effect of over 75% in size. Also: potency is read from the fitted curve at half-maximal effect.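 As to activation: series mostly up to about 56 µM; 0% = DMSO vehicle and 100% = reference activator.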 The note with it: NCI-H358 eGFP-delta133p53alpha fluorescence, 24 h; activation: stronger effect = higher value. Summed up: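 NCI-H358 cells pre-induced 24 h with 10 ng/ml doxycycline to express N-terminal eGFP-delta133p53alpha, then dosed 24 h at 37C without doxycycline; fixed, Hoechst-stained, GFP intensity by laser scanning cytometry, normalized to DMSO (0%) and 57.5 uM 5-azacytidine (100%).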

Assay [2] deals with Aldehyde dehydrogenase, mitochondrial (Homo sapiens) (UniProt P05091). Put plainly: qHTS for Inhibitors of the Aldehyde Dehydrogenase Family (ALDH2) Primary screen (AID 2061308).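 Also: plate controls were vehicle for no effect and reference inhibitor for full effect; nearly all actives have a fitted effect of over 55% in size.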
In assay [3] the target is Retinaldehyde dehydrogenase 3 (Homo sapiens) (UniProt P47895). Put plainly: qHTS for Inhibitors of the Aldehyde Dehydrogenase Family (ALDH1A3) Validation screen (AID 2061312). Also: % is scaled to controls: 0 for no effect and ±100 for the full control effect; nearly all actives have a fitted effect of over 45% in size. For orientation: qHTS replaces the single test concentration by a dilution series.
Assay [4] shares this target. Description: qHTS for Inhibitors of the Aldehyde Dehydrogenase Family (ALDH1A3) Primary screen (AID 2061315).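 Also: plate controls were DMSO vehicle for no effect and reference inhibitor for full effect.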

Where “and” joins values, the source holds several entries; their conditions need not be identical. Equal values may be shown once. Records with an inconclusive call do not appear. Unmarked numbers belong to inactive results. Calls of active or inactive are those of the source. Calls follow the shape of the dose curve; as a rule, active = well fitted curve in the direction sought with a large enough effect; inconclusive = small, poorly fitted or top-dose-only effect, or another doubt; inactive = no such curve, though single readings can be large; an effect the other way counts as inactive or inconclusive.

Sequence of Cellular tumor antigen p53 (Homo sapiens) (P04637 whole entry, looked up): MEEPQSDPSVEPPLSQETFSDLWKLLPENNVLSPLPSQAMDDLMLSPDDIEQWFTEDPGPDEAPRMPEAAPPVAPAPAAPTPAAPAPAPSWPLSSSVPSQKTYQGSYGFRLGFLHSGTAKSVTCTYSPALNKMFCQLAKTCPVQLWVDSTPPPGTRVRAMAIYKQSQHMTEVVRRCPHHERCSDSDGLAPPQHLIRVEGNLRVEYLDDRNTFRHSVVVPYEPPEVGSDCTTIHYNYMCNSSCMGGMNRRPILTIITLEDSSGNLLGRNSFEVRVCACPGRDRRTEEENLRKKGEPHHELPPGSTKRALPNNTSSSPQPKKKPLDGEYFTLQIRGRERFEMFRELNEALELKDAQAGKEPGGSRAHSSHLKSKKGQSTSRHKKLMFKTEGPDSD

On to `O=C(c1ccc(F)cc1)C1CCN(CCn2c(=O)nc3n(c2=O)CCCC3)CC1`, for which the activation in assay [1] was -6.21%. In addition, the Potency result in assay [2], in assay [3] and in assay [4] was “inactive” each time.
Regarding `CCCC(N[C@@H](C)C(=O)N1[C@H](C(=O)O)C[C@@H]2CCCC[C@@H]21)C(=O)OCC` (some centres not stated), the activation in assay [1] is 2.39%. In addition, the Potency result in assay [2], in assay [3] and in assay [4] was “inactive” throughout.
As to `CCOC(=O)CCC(=O)O[C@H]1[C@H](O[C@@H]2[C@@H](C)[C@H](O[C@H]3C[C@@](C)(OC)[C@@H](O)[C@H](C)O3)[C@@H](C)C(=O)O[C@H](CC)[C@@](C)(O)[C@H](O)[C@@H](C)C(=O)[C@H](C)CC2(C)O)O[C@H](C)C[C@@H]1N(C)C` (some centres not stated), the activation in assay [1] was 9.55%. Further, the Potency entry in assay [2], in assay [3] and in assay [4] was “inactive” throughout.
For the molecule `COc1cccc(N2CCN(C3=Nc4c(F)cccc4[C@H](CC(=O)O)N3c3cc(C(F)(F)F)ccc3OC)CC2)c1`, the activation in assay [1] is -5.73%. Besides, the Potency result in assay [2], in assay [3] and in assay [4] was “inactive” each time.
In the case of `O=[N+]([O-])c1cn2c(n1)OCC(OCc1ccc(OC(F)(F)F)cc1)C2` (configuration not stated), the activation in assay [1] was -10%. In addition, the Potency result in assay [2], in assay [3] and in assay [4] was “inactive” throughout.
For `COc1cccc(C(=O)NCCNc2nc3cc(C)cc(C)c3cc2C#N)c1`, in assay [1], the activation is -1.91%. In addition, the Potency entry in assay [2], in assay [3] and in assay [4] was “inactive” each time.
Turning to `CC[C@H](C(=O)Nc1ccccc1N1CCCC1)c1ccccc1`, the activation in assay [1] was 2.86%. The Potency result in assay [2], in assay [3] and in assay [4] was “inactive” in each case.
Take `CNc1ccc([N+](=O)[O-])cc1-n1cnc(-c2ccc(C(F)(F)F)cc2)c1`: the activation in assay [1] is 5.25%. For the same molecule, the Potency result in assay [2], in assay [3] and in assay [4] was “inactive” in each case.
Take `CC(=O)NC1=NN(C(C)=O)C(C)(c2ccccc2)S1` (configuration not stated): in assay [1], the Potency is 12 µM (active). Besides, the Potency entry in assay [2], in assay [3] and in assay [4] was “inactive” in each case.
For `CNCCCC1(c2ccccc2)OC(C)(C)c2ccccc21` (configuration not stated), the activation in assay [1] is -11.9%. The Potency result in assay [2], in assay [3] and in assay [4] was “inactive” in each case.
Turning to `CC[C@@H](N)CNc1ccnc(-c2cc(-c3cnn(C)c3)ccc2O)n1`, the Potency in assay [1] is 6.75 µM (active). Further, the Potency result in assay [2], in assay [3] and in assay [4] was “inactive” throughout.
As for `CC(C)S(=O)(=O)Nc1ccc(F)c(C(=O)c2c[nH]c3ncc(-c4cccnc4)cc23)c1F`, the activation in assay [1] is 28.6%. Also, the Potency entry in assay [2], in assay [3] and in assay [4] was “inactive” each time.
Turning to `C[C@@H]1C(=O)O[C@H]2[C@@H](O)C34[C@H]5C[C@@H](C(C)(C)C)C36[C@@H](OC(=O)[C@@H]6O)O[C@@]4(C(=O)O5)[C@@]12O` (some centres not stated), the activation in assay [1] is 5.25%. The Potency result in assay [2], in assay [3] and in assay [4] was “inactive” in each case.
Regarding `COc1cc2ncnc(Oc3ccc(CC(=O)Nc4cnn(C(C)C)c4)cc3)c2cc1OC`, the activation in assay [1] was 4.77%. The Potency entry in assay [2], in assay [3] and in assay [4] was “inactive” each time.
Turning to `Cc1c(OCc2cccc(-c3ccc(C(=O)O)cc3)c2)cc2c(c1C)C(=O)C(C1CCCC1)C2` (configuration not stated), in assay [1], the activation is -8.59%. The Potency result in assay [2], in assay [3] and in assay [4] was “inactive” each time.
Turning to `CCN[C@@H]1C[C@H](N)[C@@H](O[C@H]2OC(CN)=CC[C@H]2N)[C@H](O)[C@H]1O[C@H]1OC[C@](C)(O)[C@H](NC)[C@H]1O`, the activation in assay [1] is 10.5% and 9.67%. Moreover, the Potency entry in assay [2], in assay [3] and in assay [4] was “inactive” throughout.
As for `CC(=O)O[C@]1(C(C)=O)CC[C@H]2[C@@H]3C[C@H](C)C4=CC(=O)C=C[C@]4(C)[C@@]3(F)[C@@H](O)C[C@@]21C`, the activation in assay [1] was 1.91%. The Potency entry in assay [2], in assay [3] and in assay [4] was “inactive” each time.
`O=C1N=C(N2CCOCC2)CN1c1ccc(Cl)cc1`: in assay [1], the activation is -6.21%. For the same molecule, the Potency entry in assay [2], in assay [3] and in assay [4] was “inactive” in each case.
`O=C(Nc1ccccc1Br)NC1CCN(c2ccc(C(F)(F)F)cn2)C1` (configuration not stated): in assay [1], the activation was 0.477%. The Potency result in assay [2], in assay [3] and in assay [4] was “inactive” each time.
`COc1cccc(-c2cc(NCc3ccc4c(c3)OCO4)nc(N)n2)c1`: the activation in assay [1] was -3.82%. Also, the Potency entry in assay [2], in assay [3] and in assay [4] was “inactive” throughout.
Regarding `O=c1[nH]c2ccccc2n1CCN1CCN(c2cccc(C(F)(F)F)c2)CC1`, the activation in assay [1] was -3.34%. The Potency entry in assay [2], in assay [3] and in assay [4] was “inactive” throughout.
Regarding `CNC(C)C(=O)NC(C(=O)N1CCCC1c1nc(C(=O)c2ccc(F)cc2)cs1)C1CCCCC1` (configuration not stated), in assay [1], the activation is 17.2%. The Potency result in assay [2], in assay [3] and in assay [4] was “inactive” in each case.
With `Oc1ccc(-c2cnc3ccc(NCc4ccco4)nn23)cc1`, the Potency in assay [1] is 26.9 µM (active). Moreover, the Potency result in assay [2], in assay [3] and in assay [4] was “inactive” in each case.
For the molecule `O=C(NCC1CCN(Cc2cccc(Cl)c2)CC1)[C@@H]1CCCN(c2ncnc3c2nc2n3CCCC2)C1`, the activation in assay [1] is 0%. Also, the Potency entry in assay [2], in assay [3] and in assay [4] was “inactive” each time.
`Cc1ccccc1C(=O)Nc1ccc(C(=O)N2CCCC(N(C)C)c3ccccc32)cc1` (configuration not stated): the Potency in assay [1] is 3.89 µM (active). In addition, the Potency result in assay [2], in assay [3] and in assay [4] was “inactive” in each case.
For `Cc1ccc(NC(=O)C(C)C)cc1C1CCN(Cc2ccc(Oc3ccc(F)c(F)c3)cc2)CC1`, in assay [1], the activation is 16.7%. Besides, the Potency result in assay [2], in assay [3] and in assay [4] was “inactive” each time.
As for `COc1ccc(Oc2cc(C)c(-c3csc(NC(=O)c4ccncc4)n3)c(C)c2)cc1`, the activation in assay [1] is 11%. Moreover, the Potency entry in assay [2], in assay [3] and in assay [4] was “inactive” in each case.
`Cc1nc2ccccc2c(-c2ccc3c4c(ccnc24)CCO3)c1[C@H](OC(C)(C)C)C(=O)O`: the activation in assay [1] is 0.955%. Moreover, the Potency entry in assay [2], in assay [3] and in assay [4] was “inactive” in each case.
